Structures can show the parent of a compound that is named as a salt.
Assays:
Test in all cases: phenotypically active (imaging signature differs from DMSO and reproducible) at any of 0.3-9 uM (binary (1 = active, 0 = inactive)); higher = active
Settings in all cases: treatment time: 24 h
A549-ACTB-RAB5A = tested on: A549-ACTB-RAB5A
Summary of the method: (§1)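 Fifteen gene-edited A549, HepG2 and WPMY1 reporter lines (BFP segmentation plus GFP and RFP/FusionRed markers) were treated at 0.3, 1, 3 or 9 µM for 24 h, four wells each, then imaged live. Live-cell features per well were normalised to DMSO control wells. Deviation required ≥3 of 4 wells beyond the 95th percentile of DMSO Euclidean distances, and reproducibility required median replicate Pearson correlation above the 95th percentile of non-replicates. Phenotypic activity needed both criteria.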

A549-CANX-COX4 = tested on: A549-CANX-COX4
Summary of the method: as §1

A549-GM130-SQSTM1 = tested on: A549-GM130-SQSTM1
Summary of the method: as §1

A549-TP53BP1-CLTA = tested on: A549-TP53BP1-CLTA
Summary of the method: as §1

A549-TUBA1B-RELA = tested on: A549-TUBA1B-RELA
Summary of the method: as §1

HepG2-ACTB-RAB5A = tested on: HepG2-ACTB-RAB5A
Summary of the method: as §1

HepG2-CANX-COX4 = tested on: HepG2-CANX-COX4
Summary of the method: as §1

HepG2-GM130-SQSTM1 = tested on: HepG2-GM130-SQSTM1
Summary of the method: as §1

HepG2-TP53BP1-CLTA = tested on: HepG2-TP53BP1-CLTA
Summary of the method: as §1

HepG2-TUBA1B-RELA = tested on: HepG2-TUBA1B-RELA
Summary of the method: as §1

WPMY1-ACTB-RAB5A = tested on: WPMY1-ACTB-RAB5A
Summary of the method: as §1

WPMY1-CANX-COX4 = tested on: WPMY1-CANX-COX4
Summary of the method: as §1

WPMY1-GM130-SQSTM1 = tested on: WPMY1-GM130-SQSTM1
Summary of the method: as §1

WPMY1-TP53BP1-CLTA = tested on: WPMY1-TP53BP1-CLTA
Summary of the method: as §1

WPMY1-TUBA1B-RELA = tested on: WPMY1-TUBA1B-RELA
Summary of the method: as §1

Measured: phenotypically active

O=C1NC(=O)/C(=C\c2cccc(C(F)(F)F)c2)S1
inactive: A549-ACTB-RAB5A 0 | A549-CANX-COX4 0 | A549-GM130-SQSTM1 0 | A549-TP53BP1-CLTA 0 | A549-TUBA1B-RELA 0 | HepG2-ACTB-RAB5A 0 | HepG2-CANX-COX4 0 | HepG2-GM130-SQSTM1 0 | HepG2-TP53BP1-CLTA 0 | HepG2-TUBA1B-RELA 0 | WPMY1-ACTB-RAB5A 0 | WPMY1-CANX-COX4 0 | WPMY1-GM130-SQSTM1 0 | WPMY1-TP53BP1-CLTA 0 | WPMY1-TUBA1B-RELA 0

O=C(O)c1ccc(N2N=C(Cc3ccccc3)/C(=C/c3ccc(-c4ccccc4F)o3)C2=O)cc1
inactive: A549-ACTB-RAB5A 0 | A549-CANX-COX4 0 | A549-GM130-SQSTM1 0 | A549-TP53BP1-CLTA 0 | A549-TUBA1B-RELA 0 | HepG2-ACTB-RAB5A 0 | HepG2-CANX-COX4 0 | HepG2-GM130-SQSTM1 0 | HepG2-TP53BP1-CLTA 0 | HepG2-TUBA1B-RELA 0 | WPMY1-ACTB-RAB5A 0 | WPMY1-CANX-COX4 0 | WPMY1-GM130-SQSTM1 0 | WPMY1-TP53BP1-CLTA 0 | WPMY1-TUBA1B-RELA 0

CC1=Nc2ccc(Cl)cc2S(=O)(=O)N1 [diazoxide]
inactive: A549-ACTB-RAB5A 0 | A549-CANX-COX4 0 | A549-GM130-SQSTM1 0 | A549-TP53BP1-CLTA 0 | A549-TUBA1B-RELA 0 | HepG2-ACTB-RAB5A 0 | HepG2-CANX-COX4 0 | HepG2-GM130-SQSTM1 0 | HepG2-TP53BP1-CLTA 0 | HepG2-TUBA1B-RELA 0 | WPMY1-ACTB-RAB5A 0 | WPMY1-CANX-COX4 0 | WPMY1-GM130-SQSTM1 0 | WPMY1-TP53BP1-CLTA 0 | WPMY1-TUBA1B-RELA 0

NC(=O)c1cccnc1 [Nicotinamide]
inactive: A549-ACTB-RAB5A 0 | A549-CANX-COX4 0 | A549-GM130-SQSTM1 0 | A549-TP53BP1-CLTA 0 | A549-TUBA1B-RELA 0 | HepG2-ACTB-RAB5A 0 | HepG2-CANX-COX4 0 | HepG2-GM130-SQSTM1 0 | HepG2-TP53BP1-CLTA 0 | HepG2-TUBA1B-RELA 0 | WPMY1-ACTB-RAB5A 0 | WPMY1-CANX-COX4 0 | WPMY1-GM130-SQSTM1 0 | WPMY1-TP53BP1-CLTA 0 | WPMY1-TUBA1B-RELA 0

CC(=O)N[C@@H](CC(=O)O)C(=O)N[C@@H](CCC(=O)O)C(=O)O [Spaglumic acid]
inactive: A549-ACTB-RAB5A 0 | A549-CANX-COX4 0 | A549-GM130-SQSTM1 0 | A549-TP53BP1-CLTA 0 | A549-TUBA1B-RELA 0 | HepG2-ACTB-RAB5A 0 | HepG2-CANX-COX4 0 | HepG2-GM130-SQSTM1 0 | HepG2-TP53BP1-CLTA 0 | HepG2-TUBA1B-RELA 0 | WPMY1-ACTB-RAB5A 0 | WPMY1-CANX-COX4 0 | WPMY1-GM130-SQSTM1 0 | WPMY1-TP53BP1-CLTA 0 | WPMY1-TUBA1B-RELA 0

CC(C)C(=O)SCCCCC[C@H](NC(=O)OC(C)(C)C)C(=O)NC12CC3CC(CC(C3)C1)C2
inactive: A549-ACTB-RAB5A 0 | A549-CANX-COX4 0 | A549-GM130-SQSTM1 0 | A549-TP53BP1-CLTA 0 | A549-TUBA1B-RELA 0 | HepG2-ACTB-RAB5A 0 | HepG2-CANX-COX4 0 | HepG2-GM130-SQSTM1 0 | HepG2-TP53BP1-CLTA 0 | HepG2-TUBA1B-RELA 0 | WPMY1-ACTB-RAB5A 0 | WPMY1-CANX-COX4 0 | WPMY1-GM130-SQSTM1 0 | WPMY1-TP53BP1-CLTA 0 | WPMY1-TUBA1B-RELA 0

CC[C@]12CCCN3CCc4c(n(c5ccccc45)[C@@](O)(C(=O)OC)C1)[C@@H]32 [Vincamine]
inactive: A549-ACTB-RAB5A 0 | A549-CANX-COX4 0 | A549-GM130-SQSTM1 0 | A549-TP53BP1-CLTA 0 | A549-TUBA1B-RELA 0 | HepG2-ACTB-RAB5A 0 | HepG2-CANX-COX4 0 | HepG2-GM130-SQSTM1 0 | HepG2-TP53BP1-CLTA 0 | HepG2-TUBA1B-RELA 0 | WPMY1-ACTB-RAB5A 0 | WPMY1-CANX-COX4 0 | WPMY1-GM130-SQSTM1 0 | WPMY1-TP53BP1-CLTA 0 | WPMY1-TUBA1B-RELA 0

CC[N+](C)(CC)CCOC(=O)C1c2ccccc2Oc2ccccc21 [methantheline]
inactive: A549-ACTB-RAB5A 0 | A549-CANX-COX4 0 | A549-GM130-SQSTM1 0 | A549-TP53BP1-CLTA 0 | A549-TUBA1B-RELA 0 | HepG2-ACTB-RAB5A 0 | HepG2-CANX-COX4 0 | HepG2-GM130-SQSTM1 0 | HepG2-TP53BP1-CLTA 0 | HepG2-TUBA1B-RELA 0 | WPMY1-ACTB-RAB5A 0 | WPMY1-CANX-COX4 0 | WPMY1-GM130-SQSTM1 0 | WPMY1-TP53BP1-CLTA 0 | WPMY1-TUBA1B-RELA 0

O=C(O)c1ccc(O)c2ncccc12
inactive: A549-ACTB-RAB5A 0 | A549-CANX-COX4 0 | A549-GM130-SQSTM1 0 | A549-TP53BP1-CLTA 0 | A549-TUBA1B-RELA 0 | HepG2-ACTB-RAB5A 0 | HepG2-CANX-COX4 0 | HepG2-GM130-SQSTM1 0 | HepG2-TP53BP1-CLTA 0 | HepG2-TUBA1B-RELA 0 | WPMY1-ACTB-RAB5A 0 | WPMY1-CANX-COX4 0 | WPMY1-GM130-SQSTM1 0 | WPMY1-TP53BP1-CLTA 0 | WPMY1-TUBA1B-RELA 0

CC(C(=O)O)c1ccc(C(=O)c2cccs2)cc1 (stereo not given) [suprofen]
inactive: A549-ACTB-RAB5A 0 | A549-CANX-COX4 0 | A549-GM130-SQSTM1 0 | A549-TP53BP1-CLTA 0 | A549-TUBA1B-RELA 0 | HepG2-ACTB-RAB5A 0 | HepG2-CANX-COX4 0 | HepG2-GM130-SQSTM1 0 | HepG2-TP53BP1-CLTA 0 | HepG2-TUBA1B-RELA 0 | WPMY1-ACTB-RAB5A 0 | WPMY1-CANX-COX4 0 | WPMY1-GM130-SQSTM1 0 | WPMY1-TP53BP1-CLTA 0 | WPMY1-TUBA1B-RELA 0

C[n+]1cccc(C(=O)O)c1 [Trigonelline hydrochloride]
inactive: A549-ACTB-RAB5A 0 | A549-CANX-COX4 0 | A549-GM130-SQSTM1 0 | A549-TP53BP1-CLTA 0 | A549-TUBA1B-RELA 0 | HepG2-ACTB-RAB5A 0 | HepG2-CANX-COX4 0 | HepG2-GM130-SQSTM1 0 | HepG2-TP53BP1-CLTA 0 | HepG2-TUBA1B-RELA 0 | WPMY1-ACTB-RAB5A 0 | WPMY1-CANX-COX4 0 | WPMY1-GM130-SQSTM1 0 | WPMY1-TP53BP1-CLTA 0 | WPMY1-TUBA1B-RELA 0

Cn1cnc2c(NCc3ccccc3)nc(NCCO)nc21 [Olomoucine]
inactive: A549-ACTB-RAB5A 0 | A549-CANX-COX4 0 | A549-GM130-SQSTM1 0 | A549-TP53BP1-CLTA 0 | A549-TUBA1B-RELA 0 | HepG2-ACTB-RAB5A 0 | HepG2-CANX-COX4 0 | HepG2-GM130-SQSTM1 0 | HepG2-TP53BP1-CLTA 0 | HepG2-TUBA1B-RELA 0 | WPMY1-ACTB-RAB5A 0 | WPMY1-CANX-COX4 0 | WPMY1-GM130-SQSTM1 0 | WPMY1-TP53BP1-CLTA 0 | WPMY1-TUBA1B-RELA 0
